PostGolgi ctrl = growth of the yeast control strain, post-Golgi counter-screen; efflux-deficient yeast background strain, growth absorbance A615, 16 h; inhibition, % at 10 µM; hit rate 5% among 98,000
CYP2C19 inhib = human CYP2C19 inhibition; P33261; CYP2C19 Supersomes, luciferin-H EGE luminescence, 30 min; inhibition, % at 5 µM; hit rate 21% among 96,000; AID 778;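 active = CYP2C19 inhibition above a set limit at 5 µM in the primary screen, cut at about 50% in these data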;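 note: plate controls were negative control wells for no effect and 2.5 mM tranylcypromine positive control for full effect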
CYP2C19 activ = cytochrome P450 2C19 (human) activation; P33261; recombinant CYP2C19, luciferin-H EGE luminescence; active compounds read high; 0 = fully inhibited enzyme, 1 = untreated enzyme; activation factor at 5 µM; 96,000 tested, under 10 active;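 active = activation factor of at least 2 at 5 µM in the primary screen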;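 note: 0 = wells with 2.5 mM tranylcypromine and 1 = vehicle-only wells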
PostGolgi yeast = growth inhibition of a yeast mutant, post-Golgi transport screen; post-Golgi transport phenotypic cell assay; inhibition, % at 10 µM; hit rate 0.9% among 98,000;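 note: yeast cells grown in 1536-well plates; yeast grown about 18 h at 30C before absorbance read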
CYP2C9 activ = CYP2C9 (human) activation; recombinant CYP2C9, luciferin-H conversion, luminescence; active compounds read high; factor 1 = untreated enzyme, 0 = blocked; activation factor at 5 µM; hit rate 1.4% among 96,000; AID 1024;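 active = activation factor of 2 or more for CYP2C9 at a 5 µM dose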;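 note: 0 = sulfaphenazole-blocked wells and 1 = vehicle-only wells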
Target sequence (P11712 whole entry, looked up): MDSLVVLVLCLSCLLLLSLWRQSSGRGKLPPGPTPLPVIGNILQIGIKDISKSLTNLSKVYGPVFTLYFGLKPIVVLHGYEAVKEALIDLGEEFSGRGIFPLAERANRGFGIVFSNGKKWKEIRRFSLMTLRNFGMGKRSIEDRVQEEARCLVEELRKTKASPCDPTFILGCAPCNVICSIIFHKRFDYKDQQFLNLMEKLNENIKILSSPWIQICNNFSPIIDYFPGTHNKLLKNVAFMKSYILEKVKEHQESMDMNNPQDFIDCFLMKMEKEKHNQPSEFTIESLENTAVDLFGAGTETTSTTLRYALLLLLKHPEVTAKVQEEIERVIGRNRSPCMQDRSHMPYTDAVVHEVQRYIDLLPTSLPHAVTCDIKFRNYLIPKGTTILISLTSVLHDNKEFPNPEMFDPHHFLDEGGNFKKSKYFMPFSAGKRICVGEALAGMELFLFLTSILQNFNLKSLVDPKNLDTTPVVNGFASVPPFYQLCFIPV
CYP2C9 inhib = blocks human cytochrome P450 2C9 | CYP2C9 Supersomes, luciferin-H conversion, luminescence | inhibition, % at 5 µM | hit rate 20% among 96,000;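 active = blocking of liver enzyme CYP2C9 beyond about 50% at 5 µM, limit read from the data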
The depositor's hits bear a star; x = not tested or not shown. Shown are actives, neighbours in structure and some others; about 32% of the full set was active somewhere. Cut-off read from the data, not from the text of the source, unless noted: active = inhibition above about 30%; inactive = the rest.

SMILES	PostGolgi ctrl	CYP2C19 inhib	CYP2C19 activ	PostGolgi yeast	CYP2C9 activ	CYP2C9 inhib
COc1ccc(NC(=O)NC2(C(=O)N3CCCCCC3)CCCCC2)cc1	24	29	0.7	-11	0.4	60*
Cc1nc2ccccn2c1P(=Nc1ccccc1)(N(C)C)N(C)C	-1	4	1	-2	0.9	15
Clc1ccc(-n2nnnc2-c2ccccc2)cc1Cl	13	95*	0	-9	0.7	32
Cc1cccc(NC(=O)Cc2ccc(F)cc2)c1	17	96*	0	2	0.4	58*
CCOC(=O)c1c(C(C)(C)C)oc2ccc(O)cc12	52*	32	0.7	10	0.9	6
CSc1nc2ccccc2n1C(=O)NC1CCCCC1	0	15	0.8	-2	0.9	10
CC(C)OC(=O)c1c(NC(=O)c2cccs2)sc2c1CCCC2	17	-4	1	1	0.3	74*
COc1cc(C)c(C(C)C)cc1S(=O)(=O)N1CCN(C)CC1	4	4	1	-2	1.5	-54
CCCOc1ccc(C(CC(=O)O)NC(=O)c2cccs2)cc1 (stereo unspecified)	-6	-11	1.1	2	0.7	26
O=C(Nc1ccc(S(=O)(=O)N2CCCCCC2)cc1)C1CCCO1 (stereo unspecified)	15	16	0.8	x	0.6	38
CCOC(=O)c1cnn(-c2ncnc3c2oc2ccccc23)c1N	x	27	0.7	x	0.7	31
CCOC(=O)C(C(=O)OCC)C(Nc1ccc(Br)cc1)c1ccccc1 (stereo unspecified)	11	15	0.9	-6	1.1	-12
Clc1cccc(COn2c(-c3ccc(Cl)cc3Cl)nc3ncccc32)c1	71*	94*	0.1	-6	0.1	91*
COc1ccc(/C=C/C(=O)c2nc3ccccc3n2CC(=O)c2ccc(OC)cc2)cc1	24	39	0.6	2	0.7	28
Cc1ccc(S(=O)(=O)Nc2nc3ccc(S(=O)(=O)N4CCCC4)cc3s2)cc1	9	4	1	-6	0	98*
COc1ccc(CCNS(=O)(=O)c2ccc3c(c2)oc(=O)n3C)cc1OC	12	x	x	4	x	x
COc1cc(C)c(Cl)cc1S(=O)(=O)NCCN1CCOCC1	3	83*	0.2	11	1.2	-16
O=C1CCN(C(=O)c2ccccc2)C2CCCCC12 (stereo unspecified)	12	13	0.9	1	1.2	-16
COc1ccc(C(=O)COC(=O)CCN=C2NS(=O)(=O)c3ccccc32)cc1OC	10	74*	0.3	0	0.7	27
c1ccc(-c2cnc(CSc3nnc4ccccn34)o2)cc1	13	70*	0.3	1	0.7	31
CCc1nnc(NC(=O)CSc2nnc(-c3ccoc3C)n2-c2ccccc2)s1	-3	94*	0.1	0	0.2	83*
CC(=O)N(Cc1ccc(F)cc1)C1=C(NCCc2ccccc2)C(=O)c2ccccc2C1=O	31*	99*	0	21	0	95*
COC(=O)C(NC(=O)c1ccccc1C)(Nc1ncc(S(=O)(=O)c2ccc([N+](=O)[O-])cc2)s1)C(F)(F)F (stereo unspecified)	2	43	0.6	11	0.4	60*
CCc1ccccc1N(CC(=O)NCc1ccco1)C(=O)c1snc(C(N)=O)c1N	-3	95*	0.1	5	0.3	69*
Cc1[nH]c2ccc(C(=O)O)cc2c1C	14	99*	0	-9	0.8	19
SMILES	PostGolgi ctrl	CYP2C19 inhib	CYP2C19 activ	PostGolgi yeast	CYP2C9 activ	CYP2C9 inhib
N#CC1=C(SCc2ccccc2)NC(=O)CC1c1ccc(O)cc1 (stereo unspecified)	4	65*	0.4	-5	0.5	53*
CC(C)CCn1c(N2CCN(Cc3ccccc3)CC2)nc2c1c(=O)[nH]c(=O)n2C	x	77*	0.2	x	0.2	76*
Cc1ccccc1NC(=O)Cc1nc(CSc2nnc(-c3ccc4c(c3)OCO4)o2)cs1	22	63*	0.4	4	1.1	-8
O=C(COC(=O)c1ccc(Br)o1)NCCCc1ccccc1	-2	48	0.5	-4	0.3	71*
O=C(NNC(=S)Nc1ccc(F)cc1)c1ccccc1OC(F)F	10	16	0.8	9	0.4	58*
Cc1ccc(-c2csc3ncn(CC(=O)N4CCOCC4)c(=O)c23)cc1	-4	-18	1.2	19	1.2	-23
CC1(C)Cc2c(c(N3CCCC3)[nH]c(=S)c2C#N)CO1	0	-12	1.1	-15	1.1	-6
CCOC(=O)c1[nH]cnc1C(=O)Nc1ccncc1	3	33	0.7	15	0.5	54*
CCn1c(COc2ccccc2)nnc1SCC(=O)CC(=O)Nc1ccccc1OC	10	29	0.7	-7	2.1*	-105
COc1nc(C#N)c(N2CCOCC2)o1	15	11	0.9	17	1	2
O=S(=O)(Nc1nc(CN2CCOCC2)nc2sc3c(c12)CCCC3)c1cc(F)ccc1F	12	0	1	3	0.4	63*
COC(=O)c1cccc(NS(=O)(=O)c2ccc(NC(C)=O)cc2)c1C	6	38	0.6	0	1.4	-36
O=C(COc1cccc(C(F)(F)F)c1)Nc1ccc(S(=O)(=O)N2CCCC2)cc1	8	-13	1.1	-10	1	-4
COc1ccc(/C=N/OCC(=O)N2CC3(C)CC2CC(C)(C)C3)cc1OC (stereo unspecified)	8	31	0.7	-9	1	4
Nc1nc(SCc2c(F)cccc2Cl)[nH]c(=O)c1-c1ccccc1	2	-1	1	-1	1	-1
COc1ccc(C)cc1S(=O)(=O)N(CC(N)=O)Cc1ccccc1	-5	99*	0	-2	0.7	33
O=C(NCc1ccco1)c1ccc(COCC(F)(F)F)cc1	0	9	0.9	2	0.8	16
OCCNc1nc(-c2cccnc2)nc2ccccc12	13	15	0.9	1	0.9	8
COc1cccc(-n2c(C)nnc2SCC(=O)Nc2ccccc2N2CCOCC2)c1	-8	63*	0.4	-4	0.2	77*
Cc1ccc(OCc2nnc(SCC(=O)Nc3sc(C)c(C)c3C#N)n2C)cc1	-3	1	1	-5	1	1
O=C(CSc1nnc(-c2ccco2)n1Cc1ccco1)Nc1ccccc1	4	19	0.8	5	0.4	64*
Cc1nccn1-c1ccc(C(F)(F)F)cc1NC=O	5	5	1	-5	0.9	7
CCCCCOC(=O)CSc1n[nH]c(=O)[nH]c1=O	-9	15	0.8	9	1	1
COc1ccccc1N1CCN(C(=O)c2cccc(N3C(=O)NC4CC3(C)Oc3ccccc34)c2)CC1 (stereo unspecified)	6	4	1	-4	0.9	13

Screening data: PubChem, several laboratories
